# BoNT-A LC inh2 = BoNT/A light chain protease inhibitors, primary screen, biochemical, flow cytometry, MLPCN library; Botulinum neurotoxin type A light chain protease (Clostridium botulinum A str. ATCC 3502); multiplex microsphere protease substrate cleavage; inhibition, % at 10 µM; 0.17% of 360,000 active; AID 588499, 2011; also: plate controls were buffer without enzyme for full effect and enzyme alone for no effect
# BoNT F protease = BoNT/F light chain protease inhibitors, primary screen, biochemical, flow cytometry, MLPCN library; Multiplex microsphere protease cleavage assay; inhibition, % at 10 µM; 0.22% of 360,000 active; AID 588497, 2011; in the data active = inhibition above about 35%, passing the limit was not always enough; inconclusive = no clear call, values can overlap the other calls; also: plate controls were buffer without enzyme for full effect and enzyme alone for no effect
# Bead autofluor = flagged as autofluorescent in microsphere protease counterscreen; compound autofluorescence counterscreen, microsphere flow cytometry; stronger effect = higher value; fluorescence intensity (test concentration not listed); 3.1% of 360,000 active; AID 624483; in the data active = fluorescence intensity above about 16000; inconclusive = no clear call, values can overlap the other calls
# Anthrax LF inh2 = Bacillus anthracis LF protease inhibitors, primary screen, biochemical, multiplex microsphere, MLPCN library; 0.12% of 360,000 active; inhibition, % at 10 µM; multiplex microsphere protease cleavage assay; also: plate controls were buffer without enzyme for full effect and enzyme alone for no effect
# PfHsp40 yeast = rescue of yeast from PfHsp40 toxicity, primary screen, S. cerevisiae, ATP luminescence. S. cerevisiae expressing PfHsp40, growth rescue. AID 504582, 2011. 0.68% of 340,000 active. growth rescue, % at 12.5 µM; in the data active = growth rescue above about 28%, passing the limit was not always enough; inconclusive = no clear call, values can overlap the other calls;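 also: yeast W303a lacking pdr1 and pdr3 grown in galactose medium; growth measured after three days at 30 °C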
# MazEF act = activators of E. coli MazEF toxin-antitoxin RNase, primary screen, biochemical, fluorescence, uHTS | activation, % at 20 µM | Endoribonuclease toxin MazF (Escherichia coli (strain K12)), P0AE70 | FAM/BHQ RNA-DNA oligo cleavage fluorescence, 5 h | 0.32% of 350,000 active; in the data active = activation above about 50%
# Target sequence (P0AE70 whole entry, looked up): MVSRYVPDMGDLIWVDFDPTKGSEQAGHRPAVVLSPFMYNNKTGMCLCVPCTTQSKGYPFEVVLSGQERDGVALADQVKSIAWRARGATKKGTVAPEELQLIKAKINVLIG
# * = called active by the depositor; ? = inconclusive; . = not tested or not shown. Shown are actives, neighbours in structure and some others; about 4.3% of the full set was active somewhere. Rule as the data show it, unless noted: active = inhibition above about 30%; inconclusive = no clear call, values can overlap the other calls; inactive = below that.
SMILES,BoNT-A LC inh2,BoNT F protease,Bead autofluor,Anthrax LF inh2,PfHsp40 yeast,MazEF act
CSc1nc(-c2ccccc2)ccc1C(N)=O,?,-5.1,21978*,-0.7,2.1,2.1
COc1ccc([C@H]2CC(=O)C=C(c3ccc(C(=O)O)cc3)C2)cc1OC,-0.2,-8.9,3908,-5.5,0.1,-7.7
Cc1ccc(Nc2nc(N)nc(CN3CCN(c4ccccc4F)CC3)n2)cc1,-0.8,-4.3,3836,-4.7,0.8,-2.5
CCOC(=O)c1[nH]c2ccccc2c1NC(=O)c1nonc1C,?,3.0,21361*,-2.4,-0.9,0.3
COc1cc(C(=C(CC(=O)O)C(=O)O)c2ccc3c(c2)OCO3)cc(OC)c1OC,-0.6,-3.6,3107,1.6,-1.7,3.3
CCOC(=O)c1[nH]c(=O)[nH]c1CSc1nc(C)cc(C)n1,-0.2,-3.3,4731,-1.7,-1.6,1.1
COc1cccc(N2C(=O)C(CC(=O)Nc3ccc(F)cc3)N(C3CCCCC3)C2=O)c1 (stereo unspecified),-0.4,-0.4,2773,-1.0,-0.2,17.7
CCc1c(C(=O)NNC(=S)NCC2CCCO2)csc1C (stereo unspecified),0.1,-1.6,2470,1.5,0.0,1.5
CCCCn1c(O)c(C(CC)=Nc2ccc(OCC)cc2)c(=O)[nH]c1=O,-0.9,-4.2,16712*,1.3,1.0,54.9*
O=C(CCC(=O)NC1CCCCC1)Nc1cccnc1,2.3,-9.7,3379,14.7,-0.5,-3.4
C=CCOC(=O)COc1ccc2c(C)c(CC)c(=O)oc2c1,-1.0,-3.1,23645*,-1.4,-0.4,4.3
CCOC(=O)c1c(C)oc2cc(Br)c(OC)cc12,-2.8,-4.0,25149*,-0.8,0.6,6.6
CC(C)C(C)NC(=O)COC(=O)C1CCN(S(=O)(=O)c2ccc3c(c2)OCCO3)CC1 (stereo unspecified),1.3,2.3,5050,1.2,-1.1,3.8
O=C(CSc1ccccc1)Nc1cc(S(=O)(=O)N2CCOCC2)ccc1N1CCOCC1,0.7,0.1,4627,-4.2,58.7*,75.6*
Cc1ccc(-c2noc(C3CCCN(C(=O)c4c(F)cccc4F)C3)n2)cc1 (stereo unspecified),1.9,3.9,21313*,-7.2,-2.1,-3.5
Cc1cccc(OCCC(=O)NCC(c2ccco2)N2CCCCC2)c1 (stereo unspecified),?,-1.3,20481*,-0.8,0.3,-4.9
CCSc1nc2c(c(=O)[nH]c(=O)n2C)n1CC(O)COc1ccccc1C (stereo unspecified),-0.8,0.6,20886*,-3.8,0.8,13.0
Cc1ccc(Oc2nnc(-c3ccccc3)c3ccccc23)cc1,5.7,6.4,21278*,-3.7,6.1,4.3
Cc1cnn(CCC(=O)NNC(=S)NCC(C)C)c1,-0.9,-7.9,3437,-2.0,2.3,3.2
CC(C)[C@H](N)C(=O)N[C@H]1CCC2C3CC=C4C[C@@H](O)CC[C@]4(C)C3CC[C@@]21C (stereo partly specified),0.7,-4.4,3885,-1.5,.,5.3
O=C(/C=C\Nc1ccc2c(c1)OCO2)c1ccc(Cl)s1,0.9,-10.6,4355,-0.9,0.6,85.8*
COc1ccc(Cl)cc1N/C(N)=N/c1nc(CSc2ccc(C)cc2)cc(=O)[nH]1,1.4,-2.5,23248*,-1.0,0.3,-5.4
S=C(Nc1ccc2nsnc2c1)NC1CCCCC1,20.1,-3.8,2378,6.1,0.2,3.6
CCN1C(=O)[C@@H]2[C@@H](c3ccc(-c4ccc(Cl)c(Cl)c4)c(OC)c3)N3CCCC[C@@]3(C(=O)OC)[C@@H]2C1=O,0.7,-8.3,2929,2.5,-1.3,-17.4
CCOC(=O)c1cnc(SC2CC(=O)N(c3ccc(C)cc3)C2=O)nc1N (stereo unspecified),-2.5,-4.8,24081*,0.4,-0.2,2.8
SMILES,BoNT-A LC inh2,BoNT F protease,Bead autofluor,Anthrax LF inh2,PfHsp40 yeast,MazEF act
CCC1Nc2ncnc(N3CCN(c4ccccn4)CC3)c2N(Cc2ccc(Cl)cc2)C1=O (stereo unspecified),-0.3,-2.0,3063,-1.4,-0.3,-1.9
CCN(CC)C(=O)CSc1nc2c(sc(=S)n2CC)c(=O)n1-c1ccccc1,?,-3.9,22153*,-7.2,0.6,-1.7
COCCn1c(Cc2ccccc2)nnc1SCC(=O)N(C)C,1.3,2.2,21939*,1.0,2.8,3.4
Cc1ccc(OCc2nnc(SCC(=O)Nc3cc(C)on3)n2C)cc1,1.5,1.5,21396*,-6.2,0.2,-2.0
CCc1ccc(CNCCNCC(C)O)cc1 (stereo unspecified),-2.1,-9.3,21353*,-1.2,-0.7,8.1
CC(C)OC(=O)c1c2c(n3ccccc13)C(=O)c1ccccc1C2=O,78.9*,23.4,5595,37.6*,-0.3,174.7*
Cc1cc(C)n(CCCNC(=O)c2ccc(S(=O)(=O)NCc3ccco3)cc2)n1,?,-0.4,21580*,-1.6,-1.2,-7.1
O=C(CSc1n[nH]c(Cc2ccccc2)n1)Nc1ccccc1Br,-3.0,1.0,3665,-9.1,0.1,-23.8
CCN(CC)c1ccc(-c2c(C#N)c(N)nc(OC)c2C#N)cc1,0.3,2.4,4464,-3.6,0.1,75.4*
Cn1ncc(Br)c1C(=O)Nc1c(F)c(F)cc(F)c1F,?,-1.3,21682*,-1.0,-0.1,-5.2
CCC(C)[C@H](NC(=O)NC1CC1)C(=O)O (stereo partly specified),?,-0.1,23360*,-2.2,-1.0,3.1
COC(=O)c1c(NC(=O)c2ccn(C)n2)sc2c1CCC2,-6.3,-2.4,5359,0.5,0.8,17.8
CCOc1cc(C)c(-c2onc(C(F)(F)F)c2-c2csc(C)n2)c(O)c1,2.6,1.3,22729*,-8.3,-0.5,4.7
COCCCn1c(=N)c(C(=O)NCc2ccc3c(c2)OCO3)cc2c(=O)n3cccc(C)c3nc21,0.8,-2.8,5084,-0.2,-0.7,6.0
CCOC(=O)Nc1ccc2c(c1)Nc1ccccc1S2,?,-3.8,20181*,-2.5,0.0,-5.2
COc1ccc2c(c1)C(c1ccccc1)NC(=O)C2 (stereo unspecified),0.0,3.7,2907,-5.1,-1.2,-5.6
O=C(c1ccc2c(c1)OCO2)N1CCN(c2ccccn2)CC1,-0.1,-2.2,2499,-0.9,-1.2,5.3
O=c1c2ccccc2nc(-c2ccc(-c3ccccc3)cc2)n1-c1ccncc1,-0.2,-3.3,10461,-0.7,340.6*,1.4
CCOC(=O)c1ccc(NC(=O)COc2ccc(S(=O)(=O)NC(C)CC)cc2)cc1 (stereo unspecified),-1.6,-5.1,9904,-1.3,-1.8,6.8
CC(=O)N1C[C@H]2CON(C)[C@H]2C[C@H]1c1cccc(N2CCOCC2)c1,0.1,2.7,2918,0.4,.,-17.0
